Assay outcomes (PubChem)
BoNT F protease: BoNT/F light chain protease inhibitors, primary screen, biochemical, flow cytometry, MLPCN library; Multiplex microsphere protease cleavage assay; inhibition, % at 10 µM; 360,000 compounds, 0.22% hits; AID 588497, 2011; in the data active = inhibition above about 35%, passing the limit was not always enough; inconclusive = no clear call, values can overlap the other calls
Bead autofluor: counter-screen for toxin protease inhibitors: compound fluorescence; fluorescence intensity (no concentration beside the values); 360,000 compounds, 3.1% hits; AID 624483; compound autofluorescence counterscreen, microsphere flow cytometry; active compounds read high; in the data active = fluorescence intensity above about 16000; inconclusive = no clear call, values can overlap the other calls
FBA Mtb inh: Mtb FBA enzyme inhibitors, primary screen, biochemical, fluorescence, strain H37Rv | 360,000 compounds, 2.3% hits | purified M. tuberculosis FBA, fluorescence read-out | inhibition, % at 1 µM | Fructose-bisphosphate aldolase (Mycobacterium tuberculosis (strain ATCC 25618 / H37Rv)), …; in the data active = inhibition above about 27%
GDH-TPI counter: GDH-TPI coupling enzyme inhibitors, primary screen, artefact control for M. tuberculosis FBA inhibitor project, biochemical, absorbance, full deck; GDH-TPI coupled enzyme counterscreen, NADH absorbance; inhibition, % at 4.8 µM; 360,000 compounds, 1.2% hits; in the data active = inhibition above about 30%
BoNT-A LC inh2: BoNT/A light chain protease inhibitors, primary screen, biochemical, flow cytometry, MLPCN library; Botulinum neurotoxin type A light chain protease (Clostridium botulinum A str. ATCC 3502); multiplex microsphere protease substrate cleavage; inhibition, % at 10 µM; 360,000 compounds, 0.17% hits
Anthrax LF inh2: Bacillus anthracis LF protease inhibitors, primary screen, biochemical, multiplex microsphere, MLPCN library. AID 588501, 2011. multiplex microsphere protease cleavage assay. inhibition, % at 10 µM. 360,000 compounds, 0.12% hits
Target sequence (P15917 whole entry, looked up): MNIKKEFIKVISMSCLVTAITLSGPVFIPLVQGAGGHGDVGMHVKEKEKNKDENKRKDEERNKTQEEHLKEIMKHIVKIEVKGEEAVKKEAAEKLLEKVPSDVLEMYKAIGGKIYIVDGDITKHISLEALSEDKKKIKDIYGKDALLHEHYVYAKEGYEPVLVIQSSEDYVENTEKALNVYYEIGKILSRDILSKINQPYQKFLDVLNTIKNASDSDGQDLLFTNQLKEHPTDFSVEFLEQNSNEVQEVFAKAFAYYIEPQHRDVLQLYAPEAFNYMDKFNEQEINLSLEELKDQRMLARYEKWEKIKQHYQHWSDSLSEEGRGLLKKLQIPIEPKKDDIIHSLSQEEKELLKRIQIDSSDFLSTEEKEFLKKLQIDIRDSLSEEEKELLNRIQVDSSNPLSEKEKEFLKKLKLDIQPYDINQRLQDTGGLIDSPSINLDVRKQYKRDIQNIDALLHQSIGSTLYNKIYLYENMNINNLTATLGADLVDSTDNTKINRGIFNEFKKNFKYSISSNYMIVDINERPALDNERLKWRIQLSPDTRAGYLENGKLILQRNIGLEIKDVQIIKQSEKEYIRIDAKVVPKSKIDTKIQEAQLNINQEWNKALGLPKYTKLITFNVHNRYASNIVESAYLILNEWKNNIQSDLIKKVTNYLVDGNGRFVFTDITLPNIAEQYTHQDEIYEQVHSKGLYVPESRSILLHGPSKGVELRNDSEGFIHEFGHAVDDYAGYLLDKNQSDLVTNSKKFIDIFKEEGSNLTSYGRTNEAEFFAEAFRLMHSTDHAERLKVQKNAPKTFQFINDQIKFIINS
Hits are given with their value. Most compounds without a hit are left out; they make up all but 6.7% or so of the library. Cut-off read from the data, not from the text of the source, unless noted: active = inhibition above about 30%; inconclusive = no clear call, values can overlap the other calls; inactive = below that.

How did CCOc1ccc(-c2c(=O)n(OCc3ccccn3)c3ccccc3[n+]2[O-])cc1 do in these assays?
BoNT F protease: inactive; Bead autofluor: 22653; FBA Mtb inh: inactive; GDH-TPI counter: inactive; BoNT-A LC inh2: inactive; Anthrax LF inh2: inactive

Results for O=C(NC1CCCCC1)C(c1ccco1)N(C(=O)c1csnn1)c1ccc(Cl)cc1 (stereo not drawn) ?
BoNT F protease: inactive; Bead autofluor: inactive; FBA Mtb inh: inactive; GDH-TPI counter: inactive; BoNT-A LC inh2: inactive; Anthrax LF inh2: inactive

What do the screens show for `O=C(c1cccs1)N1CCN(CCCc2ccccc2)CC1`?
BoNT F protease: inactive; Bead autofluor: 21596; FBA Mtb inh: inactive; GDH-TPI counter: inactive; BoNT-A LC inh2: inactive; Anthrax LF inh2: inactive

Results for CCOc1[nH]n(-c2ccccc2)c(=O)c1C=NCC(=O)OC ?
BoNT F protease: inactive; Bead autofluor: inactive; FBA Mtb inh: inactive; GDH-TPI counter: inactive; BoNT-A LC inh2: inactive; Anthrax LF inh2: inactive

How did CCOC(=O)c1c(NC(=O)/C=C/C(=O)O)sc(C)c1-c1ccc(C(C)(C)C)cc1 do in these assays?
BoNT F protease: inactive; Bead autofluor: inactive; FBA Mtb inh: inactive; GDH-TPI counter: inactive; BoNT-A LC inh2: inactive; Anthrax LF inh2: inactive

What do the screens show for `O=C(c1cc(-c2ccc(Cl)c(Cl)c2)on1)N1CCN(c2ccccc2)CC1`?
BoNT F protease: inactive; Bead autofluor: 21958; FBA Mtb inh: inactive; GDH-TPI counter: inactive; BoNT-A LC inh2: inactive; Anthrax LF inh2: inactive

What do the screens show for `COc1cc2c(cc1OC)CN(S(=O)(=O)/C=C/c1ccccc1)CC2`?
BoNT F protease: 40; Bead autofluor: inactive; FBA Mtb inh: inactive; GDH-TPI counter: inactive; BoNT-A LC inh2: inactive; Anthrax LF inh2: inactive

Results for O=C(Cc1ccccc1)NNc1c2ccccc2nc2ccccc12 ?
BoNT F protease: inactive; Bead autofluor: inactive; FBA Mtb inh: inactive; GDH-TPI counter: inactive; BoNT-A LC inh2: inactive; Anthrax LF inh2: inactive

What do the screens show for `Cc1nc2ccccc2n1CC(=O)NCc1ccccc1`?
BoNT F protease: inactive; Bead autofluor: 22747; FBA Mtb inh: inactive; GDH-TPI counter: inactive; BoNT-A LC inh2: inactive; Anthrax LF inh2: inactive

What do the screens show for `COc1cc(OC)cc(C(=O)Nc2ccc(C(=O)NCC3CCCO3)cc2)c1` (stereo not drawn)?
BoNT F protease: inconclusive; Bead autofluor: inactive; FBA Mtb inh: inactive; GDH-TPI counter: inactive; BoNT-A LC inh2: inactive; Anthrax LF inh2: inactive

How did C(=N\Nc1ncnc2sc3c(c12)CCC3)/c1cccs1 do in these assays?
BoNT F protease: inactive; Bead autofluor: inactive; FBA Mtb inh: inactive; GDH-TPI counter: 33.3; BoNT-A LC inh2: inactive; Anthrax LF inh2: inactive

What do the screens show for `COc1ccc(C(CNC(=O)c2cccc(Br)c2)N2CCCC2)cc1` (stereo not drawn)?
BoNT F protease: inactive; Bead autofluor: 28340; FBA Mtb inh: inactive; GDH-TPI counter: inactive; BoNT-A LC inh2: inactive; Anthrax LF inh2: inactive

What do the screens show for `O=C(Nc1ccccc1C(=O)Nc1ccccc1)c1ccco1`?
BoNT F protease: inactive; Bead autofluor: inactive; FBA Mtb inh: inactive; GDH-TPI counter: inactive; BoNT-A LC inh2: inactive; Anthrax LF inh2: inactive

How did O=C(O)c1ccc(N/N=C/C=C/c2ccccc2[N+](=O)[O-])cc1 do in these assays?
BoNT F protease: inactive; Bead autofluor: inactive; FBA Mtb inh: inactive; GDH-TPI counter: 39; BoNT-A LC inh2: inactive; Anthrax LF inh2: inactive

How did CCN1C(=O)/C(=C/C=C2/Sc3ccc4ccccc4c3N2CCO)SC1=S do in these assays?
BoNT F protease: 36; Bead autofluor: inactive; FBA Mtb inh: inactive; GDH-TPI counter: inactive; BoNT-A LC inh2: 63; Anthrax LF inh2: 52

What do the screens show for `O=C(CCC1CCCCC1)Nc1ccccc1O`?
BoNT F protease: inactive; Bead autofluor: 16345; FBA Mtb inh: inactive; GDH-TPI counter: inactive; BoNT-A LC inh2: inactive; Anthrax LF inh2: inactive

Results for Cc1ccccc1NC(=O)C1CCCN(S(=O)(=O)c2ccc(-n3cnnn3)cc2)C1 (stereo not drawn) ?
BoNT F protease: inactive; Bead autofluor: inactive; FBA Mtb inh: inactive; GDH-TPI counter: inactive; BoNT-A LC inh2: inactive; Anthrax LF inh2: inactive

What do the screens show for `O=C(CN1C(=O)CC(c2ccco2)Sc2ccccc21)NCc1ccc2c(c1)OCO2` (stereo not drawn)?
BoNT F protease: inactive; Bead autofluor: 23277; FBA Mtb inh: inactive; GDH-TPI counter: inactive; BoNT-A LC inh2: inactive; Anthrax LF inh2: inactive

How did O=C(O)CCn1c(CO)nc2ccccc21 do in these assays?
BoNT F protease: inactive; Bead autofluor: inactive; FBA Mtb inh: inactive; GDH-TPI counter: inactive; BoNT-A LC inh2: inactive; Anthrax LF inh2: inactive

Results for O=C(c1ccco1)N1CCN(S(=O)(=O)c2ccccc2)CC1 ?
BoNT F protease: inactive; Bead autofluor: inactive; FBA Mtb inh: inactive; GDH-TPI counter: inactive; BoNT-A LC inh2: inactive; Anthrax LF inh2: inactive

What do the screens show for `N#Cc1ccc2sn(-c3ccccc3)c(=O)c2c1`?
BoNT F protease: inactive; Bead autofluor: inactive; FBA Mtb inh: inactive; GDH-TPI counter: inactive; BoNT-A LC inh2: 32.7; Anthrax LF inh2: inactive

How did CSc1nc2nc(C)cc(-c3ccccc3)n2n1 do in these assays?
BoNT F protease: inactive; Bead autofluor: inconclusive; FBA Mtb inh: inactive; GDH-TPI counter: inactive; BoNT-A LC inh2: inactive; Anthrax LF inh2: inactive

What do the screens show for `CCN(CC)c1ccc(/C=N/N2CCOCC2)cc1`?
BoNT F protease: inactive; Bead autofluor: inactive; FBA Mtb inh: inactive; GDH-TPI counter: 43; BoNT-A LC inh2: inactive; Anthrax LF inh2: inactive

What do the screens show for `CCc1oc2ccccc2c1C(=O)CCN1CCCCC1`?
BoNT F protease: inactive; Bead autofluor: inactive; FBA Mtb inh: inactive; GDH-TPI counter: inactive; BoNT-A LC inh2: inactive; Anthrax LF inh2: inactive

What do the screens show for `C=CCn1c(-c2ccccc2)nc2nc3ccccc3nc21`?
BoNT F protease: inactive; Bead autofluor: inactive; FBA Mtb inh: 126.5; GDH-TPI counter: 39.0; BoNT-A LC inh2: inactive; Anthrax LF inh2: inactive

How did Cc1cc(C)c2c(CN3CCN(CCO)CC3)cc(=O)oc2c1 do in these assays?
BoNT F protease: inactive; Bead autofluor: 23234; FBA Mtb inh: inactive; GDH-TPI counter: inactive; BoNT-A LC inh2: inactive; Anthrax LF inh2: inactive

How did Cc1sc2ncnc(N3CCC(C(=O)Nc4nnc(SCc5ccccc5F)s4)CC3)c2c1C do in these assays?
BoNT F protease: inconclusive; Bead autofluor: inconclusive; FBA Mtb inh: 138; GDH-TPI counter: inactive; BoNT-A LC inh2: inconclusive; Anthrax LF inh2: inconclusive

Results for CN(C(=O)c1ccc(NC(=O)Cc2ccc(NC(=O)C3CCN(C(=O)C4CCCC4)CC3)cc2)cc1)C1CCCC1 ?
BoNT F protease: inactive; Bead autofluor: inactive; FBA Mtb inh: inactive; GDH-TPI counter: inactive; BoNT-A LC inh2: inactive; Anthrax LF inh2: inactive

What do the screens show for `Cc1cc(Oc2ccc(=O)n(C)n2)nc(Oc2ccc(=O)n(C)n2)n1`?
BoNT F protease: inactive; Bead autofluor: inactive; FBA Mtb inh: inactive; GDH-TPI counter: inactive; BoNT-A LC inh2: inactive; Anthrax LF inh2: inactive
